Rows were chosen to be rich in hits. Some 2.8% of all compounds tested hit in one or more screens of this group.
HIF-2a block – HIF-2a reporter inhibitors, primary screen, luminescence, 786-0 RCC cells | 360,000 tested, 0.72% active | 786-0 RCC cells HIF-2a reporter, luciferase luminescence, overnight | inhibition, % at 18.8 µM;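 active = inhibition of the luminescence signal of 40% or more relative to plate controls, in a single-dose primary screen at 18.75 µM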
CF NFkB block – inhibitors of PAF-induced NF-kB signaling, primary screen, cell-based, GFP fluorescence, uHTS | inhibition, % at 5 µM | KKLEB NF-kB-GFP reporter, GFP fluorescence overnight | 360,000 tested, 0.86% active;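 active = at least 50% inhibition at 5 µM, scaled per plate between neutral and stimulator controls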;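 note: PAF is a Pseudomonas aeruginosa culture filtrate used as stimulus; plate controls were PAF-stimulated DMSO wells for no effect and unstimulated DMSO wells for full effect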
Peg3 promoter – Peg3 promoter-driven luciferase inhibitors, primary screen, cell-based, HeLa, luciferase luminescence; HeLa PEG-Prom luciferase reporter, overnight; inhibition, % at 20 µM; 360,000 tested, 1.7% active; AID 588405, 2011;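 active = inhibition of at least 50% at 20 µM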
KKLEB cytotox – cytotoxicity in KKLEB CF airway cells, primary screen, cytotoxicity control for CF NF-kB inhibitor project, cell-based, uHTS, fluorescence assay plates; KKLEB CF airway cells viability, ATPlite luminescence, overnight; active compounds read low; cells stimulated with P. aeruginosa culture filtrate; activity change (cytotoxicity), % at 5 µM; 360,000 tested, 0.36% active;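 active = corrected activity change at or below -50% at 5 µM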
Beta2AR agonist – beta2AR agonists driving receptor internalization, primary screen, cell-based, FAP fluorogen, flow cytometry; Am2.2-beta2AR cells; response, % (test concentration not listed); 340,000 tested, 0.43% active; AID 504454, 2011;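 active = response above a set limit, near 3 SD of response in nonfluorescent compounds, cut at about 42% in these data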
Target sequence (P07550 whole entry, looked up): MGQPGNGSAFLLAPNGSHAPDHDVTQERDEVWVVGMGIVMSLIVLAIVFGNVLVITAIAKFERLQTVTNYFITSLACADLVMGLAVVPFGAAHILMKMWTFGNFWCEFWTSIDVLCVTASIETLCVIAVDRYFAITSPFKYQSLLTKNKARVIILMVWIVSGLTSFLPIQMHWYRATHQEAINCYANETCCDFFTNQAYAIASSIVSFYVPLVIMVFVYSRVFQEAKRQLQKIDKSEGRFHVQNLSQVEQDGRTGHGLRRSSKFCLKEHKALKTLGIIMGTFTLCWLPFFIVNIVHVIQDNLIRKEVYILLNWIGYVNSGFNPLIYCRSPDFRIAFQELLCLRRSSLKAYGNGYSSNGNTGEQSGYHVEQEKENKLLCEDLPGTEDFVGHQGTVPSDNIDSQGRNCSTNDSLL
MITF TRPM1 inh – inhibitors of MITF-dependent TRPM1 promoter reporter, primary screen, cell-based, SK-MEL-5, single point, luciferase; SK-MEL-5 TRPM1 promoter luciferase, 24 h; inhibition, % at 12.5 µM; 330,000 tested, 0.83% active; AID 488899, 2010;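 active = mean inhibition across replicates of 60% or more, whatever share of single replicates reaches that level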
Beta2AR ag CP1 – beta2AR agonists via receptor internalization, confirmation, cell-based, FAP fluorogen, flow cytometry, single point, cherry pick 1. shares compounds with Beta2AR agonist. Am2.2-beta2AR cells, FAP surface receptor; active compounds read low. percent response (surface receptor), % at 10 µM. 1,100 tested, 25% active. AID 540358, 2011;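 active = surface receptor percent response at or below 58%, roughly 3 SD from nonfluorescent compounds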
B2AR FAP counter – fluorescence artifact in beta-2AR agonist FAP counterscreen. shares compounds with Beta2AR agonist. Am2.2 cells, FAP fluorogen flow cytometry; active compounds read low. calls only at 10 µM. 1,100 tested, under 10 active;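 active = percent response below a set limit in fluorescence channel 1 and below 50% in channel 8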
Starred values were filed as active, the others as inactive; i = inactive; x = no result given.

SMILES | HIF-2a block | CF NFkB block | Peg3 promoter | KKLEB cytotox | Beta2AR agonist | MITF TRPM1 inh | Beta2AR ag CP1 | B2AR FAP counter
COc1ccc(C2=Nc3ccccc3N(C(=O)c3ccncc3)C2C(=O)NC(C)(C)C)cc1 (stereo not drawn) | -76 | x | x | x | x | x | x | x
CC(O)c1c(OCc2ccccc2)ncnc1OCc1ccccc1 (stereo not drawn) | -31 | 29 | 7 | 0 | 98* | 0 | 112 | i
CCSc1nc(N)nc2c1ncn2C1OC(CO)C(O)C1O (stereo not drawn) | 2 | -10 | -16 | 6 | 3 | -1 | x | x
COc1ccc(C(CCNCc2ccc(F)cc2)c2ccc(F)cc2)cc1 (stereo not drawn) | -4 | 17 | 80* | -19 | 42 | 31 | 104 | i
O=S(=O)(NCC1CCCO1)c1ccc(Cl)c2ccccc12 (stereo not drawn) | 10 | 12 | 7 | -10 | x | x | x | x
CSc1ccc(-c2nc(CSCC(=O)NCCCN3CCCC3=O)c(C)o2)cc1 | 1 | 16 | -10 | 1 | x | 12 | x | x
Cc1ccc(OCc2cc(C(=O)NCc3cnn(-c4cccc(F)c4)c3)no2)cn1 | -49 | -4 | -36 | -7 | 97* | 24 | 16* | i
CC(C)Cn1nc(NS(=O)(=O)c2ccccc2)c2cc3ccccc3nc21 | 9 | -3 | 12 | 15 | 1 | 2 | 127 | i
COc1ccc(NC(=O)NNC(=O)C(C)Oc2ccc3ccccc3c2)cc1OC (stereo not drawn) | 6 | -12 | 5 | 22 | 0 | -3 | x | x
O=C(NCCCN1CCOCC1)c1ccc(/C=C2\Oc3ccccc3N(Cc3ccccc3F)C2=O)cc1 | 2 | 20 | 11 | 0 | 25 | -20 | x | x
CN(C)S(=O)(=O)c1ccc2c(c1)C(CC(=O)O)OC2=O (stereo not drawn) | 2 | 14 | 8 | -1 | 49* | -2 | 104 | i
COc1ccc(C(CCNCc2ccc(N(C)C)cc2)c2ccccc2OC)cc1 (stereo not drawn) | 18 | 19 | 60* | -8 | 32 | 0 | 100 | i
CCOC(=O)C(=O)N(C)c1c(CC)nc2c(OCCC3CCCCC3)cccn12 | 10 | 7 | 16 | -2 | x | x | x | x
Nc1nonc1C(=O)NCCNS(=O)(=O)c1ccc(F)cc1 | 20 | 4 | -8 | 1 | 65* | 3 | 69 | i
O=C(OCC(=O)N1CCCC1)c1ccccc1C(=O)c1ccccc1 | -89 | -9 | -28 | 3 | 5 | -26 | 118 | i
CC(=O)Nc1ccc(N2CCOCC2)c(S(=O)(=O)Nc2ccccc2Cl)c1 | -4 | -25 | -2 | 17 | x | x | x | x
COc1ccc(C(CCNCc2ccc(OC(C)C)cc2)c2ccccc2OC)cc1 (stereo not drawn) | 11 | 7 | 102* | -26 | 23 | 87* | 54* | i
CN(c1ccccc1)S(=O)(=O)c1cccc(C(=O)Nc2cccc(C(=O)NC3CC3)c2)c1 | 16 | -13 | 20 | 2 | 51* | 5 | 13* | i
Cc1nc([N+](=O)[O-])c(Br)n1CC(=O)c1ccccc1 | 31 | 31 | 11 | -8 | 13 | -3 | x | x
O=C(Oc1c(CN2CCOCC2)cc(Cl)c2cccnc12)c1ccccc1F | 3 | -7 | 22 | -5 | -10 | 68* | 111 | i
Cn1c(SCC(=O)NCC2CCCO2)ncc(C(=O)Nc2ccc(Cl)cc2)c1=O (stereo not drawn) | -61 | 41 | 59* | -2 | 75* | 67* | 79 | i
CCn1cnc2c(Nc3cc(F)cc(F)c3)nc(C#N)nc21 | -197 | 14 | -145 | -18 | 0 | -75 | x | x
CSCCC(C(=O)NC(C)(C)C)n1c(-c2ccc3c(c2)OCO3)nc2ccccc21 (stereo not drawn) | -86 | x | x | x | x | x | x | x
COc1ccc(NC(=O)C[C@H]2C(=O)N(C3CCCCC3)C[C@@H]2CSC)cc1 | -7 | 13 | 3 | 2 | x | x | x | x
CCc1nc2ccc(C(=O)Nc3ccc(NC(C)=O)cc3)cn2c1N(C)CCCc1ccccc1 | -12 | 21 | 7 | 3 | x | x | x | x
SMILES | HIF-2a block | CF NFkB block | Peg3 promoter | KKLEB cytotox | Beta2AR agonist | MITF TRPM1 inh | Beta2AR ag CP1 | B2AR FAP counter
CC1CCN(C(=O)C(C)Sc2nc(-c3ccccc3)cc(C(F)(F)F)n2)CC1 (stereo not drawn) | -1 | -7 | 29 | 4 | 15 | 21 | 111 | i
O=C(c1ccc(OC2CCN(Cc3ccccc3C(F)(F)F)CC2)cc1)N1CCCCC1 | 14 | 17 | 26 | -7 | 1 | 29 | 104 | i
O=C1NC[C@H](CCCCN2CCN(CCc3ccccc3)C(=O)C2=O)N(Cc2ccccc2)C1=O | 11 | x | x | x | x | x | x | x
COc1ccc(-c2oc3c(c2C(=O)OCCCO)C(OCCCCCO)CCC3)cc1 (stereo not drawn) | 8 | x | x | x | x | x | x | x
O=C1C(O)CC2c3ccccc3CC3(CCCC3)N12 (stereo not drawn) | 13 | -32 | 6 | 2 | 7 | -2 | 117 | i
O=C1CC(c2ccccc2)(c2ccccc2)c2ccccc21 | 14 | -3 | 22 | 14 | 59* | 15 | 39* | i
COc1ccc(C(=O)c2[nH]c(N)c(C(=O)NCCc3c[nH]c4ccccc34)c2-c2ccc(OC)c(OC)c2)cc1 | 19 | x | x | x | x | x | x | x
O=C(CCn1c(=O)oc2ccc(Cl)cc21)NCCCN1CCOCC1 | 10 | 13 | 4 | -12 | 50* | -1 | 99 | i
CC(C)c1cccc(-c2csc(C(C)(O)c3ccncc3)n2)c1 (stereo not drawn) | 7 | 0 | 5 | 6 | x | x | x | x
O=C(CNC(=O)c1ccccc1)N/N=C/c1cccs1 | -20 | 4 | -5 | 11 | 2 | 6 | x | x
COc1ccc(C(OCC(O)CNC(C)c2ccccc2)c2ccc(OC)cc2)cc1 (stereo not drawn) | 3 | 4 | 27 | 0 | 51* | -1 | 114 | i
CCN1C(=O)N[C@@H](c2cccc(C(F)(F)F)c2)C(C(=O)OC)=C1C | 20 | -3 | 11 | 13 | -6 | 2 | x | x
Cc1ccccc1CN1C(=O)c2ccccc2C1c1nnnn1C(C)C (stereo not drawn) | 12 | x | x | x | x | x | x | x

Screening data from PubChem BioAssay.
